Results from the supplement of paper PMC12808144.
Structures can show the parent of a compound that is named as a salt. A number with no mark means an inactive call.

Each compound was assayed on Mel-DCC-11 (assay: cell viability relative to DMSO control (fraction of DMSO control); higher = less cytotoxic, active = 0.5 or less). Conditions: 1 µM; 120 h.
How it was run: (§1)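 Luminescence from ATPlite 1step was read after 120 h in 384-well plates carrying 315 approved anti-cancer drugs (TargetMol), acoustically pre-spotted to give 1 µM in duplicate. Cells were seeded in 40 µl per well: 2500/well NHEM-hTERT immortalized melanocytes and 1500/well patient-derived Mel-DCC-11 and Mel-DCC-11-R, its resistant subline, which was assayed alone and with 8 µM of its selecting drug. Viability was normalised to vehicle-treated controls and averaged across duplicate wells.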

SMILES | cell viability
CNC(=O)c1cc(Oc2ccc(NC(=O)Nc3ccc(Cl)c(C(F)(F)F)c3)cc2)ccn1.Cc1ccc(S(=O)(=O)O)cc1 [Sorafenib tosylate] | 1.35
Cc1ccc(Nc2nccc(N(C)c3ccc4c(C)n(C)nc4c3)n2)cc1S(N)(=O)=O [Pazopanib] | 1.68
CC[C@]1(O)C[C@@H]2C[N@@](CCc3c([nH]c4ccccc34)[C@@](C(=O)OC)(c3cc4c(cc3OC)N(C)[C@H]3[C@@](O)(C(=O)OC)[C@H](OC(C)=O)[C@]5(CC)C=CCN6CC[C@]43[C@@H]65)C2)C1.O=S(=O)(O)O [Vinblastine sulfate] | 0.428 (active)
[Cl][Pt+2][Cl] [Cisplatin] | 1.12
CCNC(=O)[C@@H]1CCCN1C(=O)[C@H](CCCN=C(N)N)NC(=O)[C@H](CC(C)C)NC(=O)[C@@H](CC(C)C)NC(=O)[C@H](Cc1ccc(O)cc1)NC(=O)[C@H](CO)NC(=O)[C@H](Cc1c[nH]c2ccccc12)NC(=O)[C@H](Cc1cnc[nH]1)NC(=O)[C@@H]1CCC(=O)N1 [Leuprorelin Acetate] | 0.683
O=C(CCBr)N1CCN(C(=O)CCBr)CC1 [Pipobroman] | 0.709
NC(=O)NO [Hydroxyurea] | 0.899
CC1(C)CCC(CN2CCN(c3ccc(C(=O)NS(=O)(=O)c4ccc(NCC5CCOCC5)c([N+](=O)[O-])c4)c(Oc4cnc5[nH]ccc5c4)c3)CC2)=C(c2ccc(Cl)cc2)C1 | 1.42
CN1CCN(c2ccc3nc(-c4c(N)c5c(F)cccc5[nH]c4=O)[nH]c3c2)CC1 [Dovitinib] | 1.11
COC(=O)/C=C/C(=O)OC [Dimethyl fumarate] | 1.12
CCOC(=O)c1ccc(C#Cc2ccc3c(c2)C(C)(C)CCS3)nc1 [Tazarotene] | 1.1
O=c1[nH]c(=O)n([C@H]2C[C@H](O)[C@@H](CO)O2)cc1F [Floxuridine] | 1.34
CCCc1cc(C)[nH]c(=O)c1CNC(=O)c1cc(-c2ccnc(N3CCN(C)CC3)c2)cc2c1cnn2C(C)C | 1.45
CNC(=O)c1ccccc1Sc1ccc2c(/C=C/c3ccccn3)n[nH]c2c1 [Axitinib] | 1.51
CCOC(N)=O [Urethane] | 0.892
C[C@@H]1O[C@@H](O[C@H]2[C@H](Oc3cc(O)c4c(c3)O[C@H](c3ccc(O)cc3)CC4=O)O[C@H](CO)[C@@H](O)[C@@H]2O)[C@H](O)[C@H](O)[C@H]1O [Naringin] | 0.983
OC[C@H]1O[C@@H](n2cnc3c2NC=NC[C@H]3O)C[C@@H]1O [Pentostatin] | 1.12
C.CCN(CC)CCCC(C)Nc1ccnc2cc(Cl)ccc12.O=P(O)(O)O.O=P(O)(O)O (stereo not drawn) [Chloroquine diphosphate] | 1.06
C[C@]12CC[C@H](O)CC1=CC[C@@H]1[C@@H]2CC[C@]2(C)C(c3cccnc3)=CC[C@@H]12 [Abiraterone] | 1.28
CCS(=O)(=O)N1CC(CC#N)(n2cc(-c3ncnc4[nH]ccc34)cn2)C1 [Baricitinib] | 1.14
O=NN(CCCl)C(=O)NCCCl [Carmustine] | 1.16
CCCC(=O)O[C@]1(C(=O)CO)CC[C@H]2[C@@H]3CCC4=CC(=O)CC[C@]4(C)[C@H]3[C@@H](O)C[C@@]21C [Hydrocortisone butyrate] | 1.4
Cl.N=C1CCCN1Cc1[nH]c(=O)[nH]c(=O)c1Cl.O=c1[nH]c(=O)n([C@H]2C[C@H](O)[C@@H](CO)O2)cc1C(F)(F)F.O=c1[nH]c(=O)n([C@H]2C[C@H](O)[C@@H](CO)O2)cc1C(F)(F)F | 1.27
CC(C)(C#N)c1cc(Cn2cncn2)cc(C(C)(C)C#N)c1 [Anastrozole] | 0.836
COc1ccc2c(c1OC)C(=O)O[C@@H]2[C@H]1c2c(cc3c(c2OC)OCO3)CC[NH+]1C.[Cl-] [Noscapine hydrochloride] | 1.12

The compounds below were run on NHEM-hTERT in the same assay as above. Conditions: 1 µM; 120 h.
How it was run: as §1

SMILES | cell viability
CNC(=O)c1cc(Oc2ccc(NC(=O)Nc3ccc(Cl)c(C(F)(F)F)c3)cc2)ccn1.Cc1ccc(S(=O)(=O)O)cc1 [Sorafenib tosylate] | 0.904
CC1=C(/C=C/C(C)=C/C=C/C(C)=C\C(=O)O)C(C)(C)CCC1 [Isotretinoin] | 1.04
Cc1ccc(Nc2nccc(N(C)c3ccc4c(C)n(C)nc4c3)n2)cc1S(N)(=O)=O [Pazopanib] | 0.893
C=CC(=O)Nc1cc(Nc2nccc(-c3cn(C)c4ccccc34)n2)c(OC)cc1N(C)CCN(C)C.CS(=O)(=O)O [Osimertinib mesylate] | 1.14
COc1cccc2c1C(=O)c1c(O)c3c(c(O)c1C2=O)C[C@@](O)(C(C)=O)C[C@@H]3O[C@H]1C[C@H](N)[C@H](O)[C@H](C)O1.Cl [Daunorubicin hydrochloride] | 0.363 (active)
CC[C@]1(O)C[C@@H]2C[N@@](CCc3c([nH]c4ccccc34)[C@@](C(=O)OC)(c3cc4c(cc3OC)N(C)[C@H]3[C@@](O)(C(=O)OC)[C@H](OC(C)=O)[C@]5(CC)C=CCN6CC[C@]43[C@@H]65)C2)C1.O=S(=O)(O)O [Vinblastine sulfate] | 0.567
[Cl][Pt+2][Cl] [Cisplatin] | 1.04
O=C1CCC(N2C(=O)c3ccccc3C2=O)C(=O)N1 (stereo not drawn) [Thalidomide] | 1.1
CCNC(=O)[C@@H]1CCCN1C(=O)[C@H](CCCN=C(N)N)NC(=O)[C@H](CC(C)C)NC(=O)[C@@H](CC(C)C)NC(=O)[C@H](Cc1ccc(O)cc1)NC(=O)[C@H](CO)NC(=O)[C@H](Cc1c[nH]c2ccccc12)NC(=O)[C@H](Cc1cnc[nH]1)NC(=O)[C@@H]1CCC(=O)N1 [Leuprorelin Acetate] | 0.879
O=C(CCBr)N1CCN(C(=O)CCBr)CC1 [Pipobroman] | 0.902
CCc1c2c(nc3ccc(OC(=O)N4CCC(N5CCCCC5)CC4)cc13)-c1cc3c(c(=O)n1C2)COC(=O)[C@]3(O)CC [Irinotecan] | 0.894
Cc1ccc(NC(=O)c2ccc(CN3CCN(C)CC3)cc2)cc1Nc1nccc(-c2cccnc2)n1 [Imatinib] | 1.24
NC(=O)NO [Hydroxyurea] | 1.1
CC1(C)CCC(CN2CCN(c3ccc(C(=O)NS(=O)(=O)c4ccc(NCC5CCOCC5)c([N+](=O)[O-])c4)c(Oc4cnc5[nH]ccc5c4)c3)CC2)=C(c2ccc(Cl)cc2)C1 | 0.502
CN1CCN(c2ccc3nc(-c4c(N)c5c(F)cccc5[nH]c4=O)[nH]c3c2)CC1 [Dovitinib] | 0.972
COC(=O)/C=C/C(=O)OC [Dimethyl fumarate] | 1.33
CCOC(=O)c1ccc(C#Cc2ccc3c(c2)C(C)(C)CCS3)nc1 [Tazarotene] | 1.16

SMILES | cell viability
O=c1[nH]c(=O)n([C@H]2C[C@H](O)[C@@H](CO)O2)cc1F [Floxuridine] | 1.11
CCN(CC)C(=S)SSC(=S)N(CC)CC [Disulfiram] | 1.05
CCCc1cc(C)[nH]c(=O)c1CNC(=O)c1cc(-c2ccnc(N3CCN(C)CC3)c2)cc2c1cnn2C(C)C | 1.01
CNC(=O)c1ccccc1Sc1ccc2c(/C=C/c3ccccn3)n[nH]c2c1 [Axitinib] | 0.879
CCOC(N)=O [Urethane] | 1.09
C[C@@H]1O[C@@H](O[C@H]2[C@H](Oc3cc(O)c4c(c3)O[C@H](c3ccc(O)cc3)CC4=O)O[C@H](CO)[C@@H](O)[C@@H]2O)[C@H](O)[C@H](O)[C@H]1O [Naringin] | 0.986
OC[C@H]1O[C@@H](n2cnc3c2NC=NC[C@H]3O)C[C@@H]1O [Pentostatin] | 1.1
S=P(N1CC1)(N1CC1)N1CC1 [Triethylenethiophosphoramide] | 0.98
COc1cc2nccc(Oc3ccc(NC(=O)NC4CC4)c(Cl)c3)c2cc1C(N)=O [Lenvatinib] | 0.784
CO[C@@]12[C@H](COC(N)=O)C3=C(C(=O)C(C)=C(N)C3=O)N1C[C@@H]1N[C@@H]12 [Mitomycin C] | 0.685
C.CCN(CC)CCCC(C)Nc1ccnc2cc(Cl)ccc12.O=P(O)(O)O.O=P(O)(O)O (stereo not drawn) [Chloroquine diphosphate] | 1.27
C[C@]12CC[C@H](O)CC1=CC[C@@H]1[C@@H]2CC[C@]2(C)C(c3cccnc3)=CC[C@@H]12 [Abiraterone] | 0.938
CCS(=O)(=O)N1CC(CC#N)(n2cc(-c3ncnc4[nH]ccc34)cn2)C1 [Baricitinib] | 1.07
O=NN(CCCl)C(=O)NCCCl [Carmustine] | 0.992
CCCC(=O)O[C@]1(C(=O)CO)CC[C@H]2[C@@H]3CCC4=CC(=O)CC[C@]4(C)[C@H]3[C@@H](O)C[C@@]21C [Hydrocortisone butyrate] | 0.973
CC(=O)O[C@]1(C(C)=O)CC[C@H]2[C@@H]3C=C(C)C4=CC(=O)CC[C@]4(C)[C@H]3CC[C@@]21C [Megestrol acetate] | 1.04
